Experimental findings from PubChem BioAssay (NCI) are described below.

Among the test systems are DU-145 prostate; K-562 leukemia; MALME-3M melanoma; MDA-MB-231 breast; RXF 393 renal; SF-268 CNS; SF-295 CNS; SF-539 CNS; UACC-257 melanoma; M14 melanoma.
Assay in all cases: NCI-60 one-dose screen, 48 h (100 = growth as untreated, 0 = no growth, -100 = all killed)
Holding throughout (conditions): 10 µM unless noted

The structures appear in SMILES notation. About 83,000 compounds went through this panel and 20% of them were active in at least one assay; those are over-represented in the sample as a whole.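 Step 1: grow cells in 96-well plates. Step 2: add test compound at a single concentration. Step 3: incubate 48 h. Step 4: record percent growth.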 Values without a mark were called inactive. Active and inactive are the calls of the source. The calls were made as follows: active = growth percent below 10; inactive = the rest.

On to `N#Cc1c(Br)n(C2OC(CO)C(O)C2O)c2ncnc(N)c12` (stereo not given), for which the growth is 17.8% in the experiment with DU-145 prostate; 20.8% in the experiment on K-562 leukemia; 108% in the experiment on MALME-3M melanoma; 97.1% in the experiment on MDA-MB-231 breast; 13.8% in the experiment with RXF 393 renal; 55% in the experiment with SF-268 CNS. Also, the growth was 87.5% in the experiment with SF-295 CNS, 102% with SF-539 CNS, 80.3% in the experiment with UACC-257 melanoma and 60% in the experiment with M14 melanoma.

Regarding `COC(=O)[C@@H](C)C[C@H](Cc1ccccc1)NC(=O)c1cccc([C@@H](C[C@H](C(C)C)N(C)C(=O)[C@@H](NC(=O)[C@H]2CCCCN2C)C(C)C)OC(C)=O)n1`, the growth was 10.5% in the experiment on DU-145 prostate; 7.86% (active) in the experiment with K-562 leukemia; 77.9% in the experiment on MALME-3M melanoma; -4.66% (active) in the experiment with MDA-MB-231 breast; 46.1% with RXF 393 renal; 30.8% in the experiment with SF-268 CNS. Besides, the growth with SF-295 CNS is 6.28% (active); in the experiment with SF-539 CNS it was 2.03% (active); in the experiment on UACC-257 melanoma, 49.7%; in the experiment with M14 melanoma, -10.9% (active).

For the compound `CCOP(=O)(NC[C@H]1O[C@](O)(CO)[C@@H](O)[C@@H]1O)OCC`, the growth in the experiment with DU-145 prostate was 105%; in the experiment on K-562 leukemia, 97.5%; in the experiment on MALME-3M melanoma, 89.1%; with MDA-MB-231 breast, 94.3%; with RXF 393 renal, 96.4%; in the experiment on SF-268 CNS, 94.4%. Besides, the growth is 104% in the experiment on SF-295 CNS, 96.3% in the experiment with SF-539 CNS, 98.4% in the experiment with UACC-257 melanoma and 93.1% in the experiment with M14 melanoma.

Take `Cn1cc(-c2csc(-c3cn(CCCCN4CCCCC4)c4ccccc34)n2)c2cccnc21`: the growth is 21% in the experiment with DU-145 prostate; -57.8% (active) with K-562 leukemia; -66.9% (active) in the experiment with MALME-3M melanoma; -63.5% (active) in the experiment with MDA-MB-231 breast; -84.5% (active) in the experiment on RXF 393 renal; 1.24% (active) with SF-268 CNS. For the same compound, the growth in the experiment on SF-295 CNS was -18% (active); with SF-539 CNS it was -73.2% (active); in the experiment on UACC-257 melanoma, -67.3% (active); in the experiment on M14 melanoma, -80.3% (active).

Turning to `CC12CCC3C(C=CC4=C(N)C(=O)CCC43C)C1CCC2=O` (stereo not given), the growth was 62.4% with DU-145 prostate; -26.9% (active) in the experiment on K-562 leukemia; 70.8% in the experiment with MALME-3M melanoma; 101% in the experiment on MDA-MB-231 breast; 95.2% in the experiment on RXF 393 renal; 89% in the experiment with SF-268 CNS. The growth with SF-295 CNS was 105%; in the experiment on SF-539 CNS, 82.8%; in the experiment with UACC-257 melanoma it was 86.7%; in the experiment with M14 melanoma it was 79.5%.

As to `CCN(CC)c1ccc2c(c1)OC(N)=C(C#N)C2c1cc(OC)c2c(c1)OCO2` (stereo not given), the growth is -3.69% (active) with DU-145 prostate; 17.5% in the experiment with K-562 leukemia; 61.1% in the experiment on MALME-3M melanoma; 4.28% (active) in the experiment with MDA-MB-231 breast; 30.9% in the experiment on RXF 393 renal; 21.3% in the experiment on SF-268 CNS. Also, the growth in the experiment on SF-295 CNS was 17%; in the experiment on SF-539 CNS, 3.37% (active); in the experiment with UACC-257 melanoma it was 77.7%; with M14 melanoma it was 7.87% (active).

Consider `Cc1cc(C)cc(Nc2nc3c(s2)CC[C@@]2(C)C3=CC[C@@H]3[C@@H]2CC[C@]2(C)C(=O)CC[C@@H]32)c1`, for which the growth in the experiment with DU-145 prostate was 41.2%; in the experiment on K-562 leukemia, 17.1%; in the experiment on MALME-3M melanoma, 79.6%; with MDA-MB-231 breast, 77.5%; in the experiment with RXF 393 renal, -7.45% (active); in the experiment on SF-268 CNS it was 67.4%. The growth in the experiment with SF-295 CNS is 42.9%; in the experiment on SF-539 CNS it was 23%; with UACC-257 melanoma it was 87.9%; in the experiment on M14 melanoma, 83.4%.

On to `CC[C@H](C)[C@H](NC(=O)c1nccn1C)C(=O)N(C)[C@H](C[C@@H](OC(C)=O)c1nc(C(=O)N[C@@H](Cc2ccccc2)C[C@H](C)C(=O)OC)cs1)C(C)C`, for which the growth is 4.69% (active) with DU-145 prostate; 6.34% (active) in the experiment with K-562 leukemia; 71.6% in the experiment with MALME-3M melanoma; -5.75% (active) in the experiment on MDA-MB-231 breast; -0.416% (active) in the experiment with RXF 393 renal; 25.6% with SF-268 CNS. Besides, the growth in the experiment with SF-295 CNS was 4.7% (active); with SF-539 CNS, -31.7% (active); with UACC-257 melanoma, 54.2%; with M14 melanoma, 3.12% (active).

For the compound `Fc1ccc2c(c1)c(-c1nc(-c3c[nH]c4ncccc34)cs1)cn2CCCCN1CCCCC1`, the growth was -93.1% (active) in the experiment on DU-145 prostate; -74.1% (active) in the experiment with K-562 leukemia; -73% (active) with MALME-3M melanoma; -88.4% (active) with MDA-MB-231 breast; -73.1% (active) in the experiment with RXF 393 renal; -77.5% (active) in the experiment with SF-268 CNS. The growth in the experiment with SF-295 CNS was -60.7% (active); in the experiment on SF-539 CNS it was -82.4% (active); in the experiment with UACC-257 melanoma, -87.2% (active); in the experiment on M14 melanoma it was -88.5% (active).

In the case of `CC(C)CCC1(CCCl)C(=O)NC(=O)NC1=O`, the growth with DU-145 prostate is 107%; with K-562 leukemia it was 116%; with MALME-3M melanoma, 95.3%; with MDA-MB-231 breast it was 101%; in the experiment on RXF 393 renal it was 98.1%; in the experiment on SF-268 CNS it was 109%. Also, the growth with SF-295 CNS was 96.2%; with SF-539 CNS, 100%; in the experiment on UACC-257 melanoma, 91.1%; with M14 melanoma, 96.7%.

For `CCCC(C)C1(CC)C(=O)NC(=O)N(C)C1=O` (stereo not given), the growth in the experiment on DU-145 prostate was 107%; with K-562 leukemia, 102%; in the experiment with MALME-3M melanoma it was 90.1%; in the experiment with MDA-MB-231 breast, 107%; in the experiment on RXF 393 renal it was 119%; in the experiment with SF-268 CNS, 100%. Moreover, the growth was 102% with SF-295 CNS, 96.4% with SF-539 CNS, 83.6% in the experiment with UACC-257 melanoma and 101% in the experiment on M14 melanoma.
